This is part of a sample that, as a whole, favours compounds with a hit. Of some 83,000 tested, about 20% had one in any assay.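 Percent growth is the endpoint: 0 to 100 indicates growth inhibition (40 means 60% inhibition), 0 means no net growth, and negative values indicate cell death.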 A number with no mark means an inactive call. Active and inactive are the calls of the source. How the source made its calls: active means growth percent below 10; inactive means the rest.
Tests used:
Experiment in all cases: NCI-60 one-dose screen, 48 h (100 = growth as untreated, 0 = no growth, -100 = all killed)
Conditions in all cases: 10 µM unless noted
HCT-15 colon = system: HCT-15 colon
HT29 colon = system: HT29 colon
SNB-75 CNS = system: SNB-75 CNS
SNB-19 CNS = system: SNB-19 CNS
U251 CNS = system: U251 CNS
PC-3 prostate = system: PC-3 prostate
SK-MEL-5 melanoma = system: SK-MEL-5 melanoma
UACC-62 melanoma = system: UACC-62 melanoma
LOX IMVI melanoma = system: LOX IMVI melanoma
SK-MEL-28 melanoma = system: SK-MEL-28 melanoma
SK-MEL-2 melanoma = system: SK-MEL-2 melanoma
EKVX NSCLC = system: EKVX NSCLC
SN12C renal = system: SN12C renal
UO-31 renal = system: UO-31 renal
TK-10 renal = system: TK-10 renal
ACHN renal = system: ACHN renal
CAKI-1 renal = system: CAKI-1 renal
A498 renal = system: A498 renal
CCRF-CEM leukemia = system: CCRF-CEM leukemia
MOLT-4 leukemia = system: MOLT-4 leukemia

SMILES | growth (HCT-15 colon) | growth (HT29 colon) | growth (SNB-75 CNS) | growth (SNB-19 CNS) | growth (U251 CNS) | growth (PC-3 prostate) | growth (SK-MEL-5 melanoma) | growth (UACC-62 melanoma) | growth (LOX IMVI melanoma) | growth (SK-MEL-28 melanoma) | growth (SK-MEL-2 melanoma) | growth (EKVX NSCLC) | growth (SN12C renal) | growth (UO-31 renal) | growth (TK-10 renal) | growth (ACHN renal) | growth (CAKI-1 renal) | growth (A498 renal) | growth (CCRF-CEM leukemia) | growth (MOLT-4 leukemia)
CC(=O)O[C@H]1CC[C@]2(C)[C@H]3CC=C4[C@@H]5CC(C)(C)CC[C@]5(C(=O)N5CCN(CCC#N)CC5)CC[C@@]4(C)[C@]3(C)CC[C@H]2C1(C)C | 20.3% | 12.4% | 53.8% | 63.2% | 12.4% | 19.5% | 7.89% (active) | 38% | 20% | 52.2% | 68.7% | 65.8% | 53.4% | 30.2% | 54.1% | 28.2% | 35.1% | 5.98% (active) | 27.5% | 19.7%
COc1ccc(/C=C2\c3cc(OC)c(OC)c(OC)c3CC[C@@H]2O)cc1F | 20.7% | 11.9% | 14.5% | 42.4% | 20.1% | 23.1% | 23.8% | 34.2% | 37.3% | 70.1% | 41.6% | 44.1% | 53.2% | 47.7% | 57.9% | 43% | 48.4% | 8.33% (active) | 12.8% | 21.5%
COc1ccc(C(=O)/C=C/c2ccccc2)cc1S(N)(=O)=O | 44.1% | 63.6% | 87.2% | 40% | 26.2% | 74% | 88.2% | 79.2% | 42% | 107% | 89.8% | 95.6% | 44.9% | 54.7% | 66.8% | 74.9% | 82.3% | 85.3% | 57.8% | 57.5%
Fc1cccc(-c2nc(-c3c[nH]c4ncccc34)cs2)c1 | 82.9% [100 µM] | 76% [100 µM] | -14.1% [100 µM] (active) | 70.8% [100 µM] | 33.7% [100 µM] | 59.6% [100 µM] | 50.6% [100 µM] | 73.1% [100 µM] | 74.3% [100 µM] | 89.2% [100 µM] | 117% [100 µM] | 28.6% [100 µM] | 62.7% [100 µM] | 61.1% [100 µM] | 18% [100 µM] | 22% [100 µM] | -11.1% [100 µM] (active) | 76.6% [100 µM] | 72% [100 µM] | 71.8% [100 µM]
Clc1ccc(Nc2nnc(CNc3ccccc3)c3ccccc23)cc1 | 13.4% | 0.551% (active) | 19.6% | 25.9% | 9.66% (active) | 7.15% (active) | -69.1% (active) | 8.47% (active) | 12.1% | 14.9% | 8.63% (active) | 16.9% | 28.9% | 1.91% (active) | -0.692% (active) | 7.07% (active) | 28.2% | 24.7% | 12.4% | -9.21% (active)
CCn1cc(C(=O)N/N=C/c2ccccc2)c(=O)c2cc(F)c(N3CCNC(C)C3)c(F)c21 (stereo not given) | -86.5% (active) | -92% (active) | 92.8% | 18.9% | -92.3% (active) | 48.9% | 11.9% | -27.9% (active) | -87.3% (active) | -78.8% (active) | 93.4% | 34.3% | 61.7% | 47.5% | 82.7% | 56.8% | 45.8% | 99.6% | -52.1% (active) | -24.5% (active)
C=CCn1cc(-c2nc3ccccc3s2)c2cc(-c3ccc4c5c(cccc35)C(=O)N(CCO)C4=O)ccc21 | 94.3% | 98.2% | 98.9% | 93.1% | 97.2% | 83.7% | 96.1% | 94.9% | 95.4% | 110% | 105% | 81.3% | 89.2% | 62.7% | 138% | 94.5% | 75.2% | 113% | 104% | 91.3%
CN(C)Cc1ccc(NC(=O)c2cncc(C#Cc3cnc(N)c4ncccc34)c2)cc1C(F)(F)F | -50.6% (active) | -50.1% (active) | 82.2% | -8.43% (active) | -57.5% (active) | 92.2% | 24.8% | 45.1% | -79.9% (active) | -83.1% (active) | 40.5% | 89.4% | 69.9% | -82% (active) | 110% | -81.8% (active) | 83% | 60.6% | -6.13% (active) | 43.5%
COc1ccc(-c2cc(-c3cc(OC)ccc3OC)nc(SCC(C)=O)c2C#N)cc1 | 52.7% | 81.8% | 42.7% | 75.8% | 74.4% | 56.2% | 65.7% | 67.1% | 57.9% | 68% | 78.6% | 51.6% | 76.7% | 41.1% | 101% | 56.5% | 40.6% | 39% | 69.2% | 37.9%
N#Cc1ccc(/C=C/c2cn(-c3ccccc3)nc2-c2cccc([N+](=O)[O-])c2)cc1 | 65.4% | 53.2% | 27.3% | 21.6% | 46.7% | 44.3% | 72.7% | 77% | 77.4% | 66.3% | 76.3% | 66.8% | 48.1% | 79.3% | 76.9% | 32.7% | 71.1% | 97% | 88.3% | 97.6%
Cc1ccc(NC(=O)c2sc3nc(C)c(C(O)c4ccccc4)cc3c2N)cc1 (stereo not given) | 9.64% (active) | 9.15% (active) | 22.5% | 24.5% | 13.9% | 19.6% | 12.7% | 28.8% | 23.5% | 57.6% | 42.5% | 48% | 18.9% | 41.6% | 53% | 32.8% | 33.8% | -8.03% (active) | 7.67% (active) | 18.1%
COC(=O)c1c(C)nc(C)c2c1C(=O)C=C(NCc1ccccc1)C2=O | 73.3% | 92% | 88.9% | 93.2% | 99% | 75.6% | 51.4% | 65.8% | 61.7% | 108% | 72.8% | 71.5% | 88.6% | 74.2% | 119% | 76% | 81.5% | 124% | 89.1% | 75.9%
CC(=O)c1ccc(-n2cc(CN3CCN(c4cc5c(cc4F)c(=O)c(C(=O)O)cn5C4CC4)CC3)nn2)cc1 | 93.8% | 90.8% | 92.7% | 98.2% | 98.4% | 83.9% | 84.3% | 90.5% | 55.4% | 99.3% | 96.4% | 88.5% | 103% | 63.1% | 103% | 96.7% | 87.8% | 76.7% | 111% | 102%
CN(C)c1ccc(CNCCO)cc1 | 106% | 69.1% | 101% | 98.5% | 89.4% | 68.5% | 99.9% | 90.2% | 102% | 81.7% | 65.8% | 103% | 99.9% | 91.5% | 82.9% | 102% | 101% | 111% | 88.4% | 99%
CC/C(=C(/c1ccc(O)cc1)c1ccc(OCCN2CCCCC2)cc1)c1ccc(OC)cc1 | 20.1% | 4.3% (active) | 74.1% | 94.7% | 8.72% (active) | 79.4% | 88.6% | 112% | -40% (active) | 60.3% | 97.4% | 87% | 91.1% | 70% | 86.6% | 91.3% | 91.2% | 83.2% | 42.1% | 23%

From PubChem BioAssay (NCI)
